Shown are actives, neighbours in structure and some others; about 19% of the full set was active somewhere.
Gal4-VP16 FLuc = VP16 counterscreen qHTS for inhibitors of ROR gamma transcriptional activity; Drosophila S2 Gal4-VP16 UAS-luciferase, luminescence, 20 h; Potency, µM (doses to about 53.6 µM), without a hit: at the top dose activity, negative = inhibition, actives largely listed as inhibitors; 310,000 compounds, 3.5% hits; AID 2546, 2010;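 note: Gal4-VP16 expression switched on by copper sulfate through the metallothionein promoter; nearly all actives have a fitted effect of over 50% in size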
RORg inh = qHTS for inhibitors of ROR gamma transcriptional activity. Nuclear receptor ROR-gamma (Mus musculus), P51450. Drosophila S2 Gal4-RORgamma UAS-luciferase reporter, 20 h. Potency, µM (titrated, usually from 53.6 µM), for the others: at the highest dose activity change, negative = inhibition, actives largely listed as inhibitors. 310,000 compounds, 5.4% hits; note: nearly all actives have a fitted effect of over 60% in size
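Stable Schneider cell line, Gal4 DNA-binding domain fused to ROR gamma, UAS-luciferase. Cmpd 1 hr RT → CuSO4 700 uM final → 20 hr RT → luciferase reagent 10 min → luminescence.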
DT40 TDP1 CPT = qHTS for Inhibitors of human tyrosyl-DNA phosphodiesterase 1 (TDP1): qHTS in cells in presence of CPT. AID 686979, 2013. chicken DT40 Tdp1-/-;hTDP1 cells + 20 nM CPT, ATP luminescence, 48 h. 420,000 compounds, 12% hits. Potency, µM (highest dose often 46.2 µM), without a hit: at the highest dose activity change, negative = growth inhibition, usual class: inhibitors; note: nearly all actives have a fitted effect of over 55% in size
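Chicken DT40 Tdp1-/- cells stably complemented with human TDP1 were seeded at 400 cells/well in medium containing 20 nM camptothecin, exposed to pin-transferred compounds, and grown at 37 °C for at least 48 hr. Viability was read as ATP luminescence.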
TDP1 cell noCPT = qHTS for Inhibitors of human tyrosyl-DNA phosphodiesterase 1 (TDP1): qHTS in cells in absence of CPT | Potency, µM (top dose mostly 46.2 µM), for inactives: at the highest dose activity change, negative = growth inhibition, actives largely listed as inhibitors | 420,000 compounds, 15% hits | DT40 Tdp1-/- hTDP1 cells, no CPT, ATP luminescence, 48 h; note: nearly all actives have a fitted effect of over 55% in size
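Luminescent ATP content (CellTiter-Glo) served as the growth readout. Knockout chicken DT40 cells expressing human TDP1 were exposed to compounds without camptothecin for a minimum 48 hr at 37 °C.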
TDP1 inh = qHTS Assay for Inhibitors of Tyrosyl-DNA Phosphodiesterase (TDP1) | Tyrosyl-DNA phosphodiesterase 1 (Homo sapiens), Q9NUW8 | recombinant TDP1, AlphaScreen DNA substrate cleavage | Potency, µM (highest dose often 130 µM), inactives show top-dose activity change, negative = inhibition, hits mostly inhibitors | 350,000 compounds, 0.28% hits; note: nearly all actives have a fitted effect of over 40% in size
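Tdp1 1 nM final; 15 min RT w/ cpd; substrate 15 nM, 5 min; beads 10 ug/ml, 10 min; AlphaScreen read. Neg ctrl: no enzyme.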
Starred values were filed as active, the others as inactive; ? = inconclusive; . = no result given; [ ] = dose if it differs, or a comment. Calls come from the whole dose curve; as a rule, active = well fitted curve in the direction sought with a large enough effect; inconclusive = small, poorly fitted or top-dose-only effect, or another doubt; inactive = no such curve, though single readings can be large; an effect the other way counts as inactive or inconclusive. % is set by controls: 0 for no effect and ±100 for the full control effect; potency is the fitted concentration of half-maximal effect.

SMILES	Gal4-VP16 FLuc	RORg inh	DT40 TDP1 CPT	TDP1 cell noCPT	TDP1 inh
CCc1nc2ccc(C(=O)N3CCNC(=O)C3)cn2c1N(C)CCC(C)C	.	.	-7.5%	-25.5%	.
COc1ccc(NC(=O)CSc2nc3c(c(-c4cccs4)c2C#N)CN(C)CC3)cc1OC	-11.9%	5.0%	29.1µM*	?	4.8%
CCCOc1ccc(NC(=O)OC2CCN(C)CC2)cc1	-3.3%	-5.0%	?	?	-2.5%
CC(=O)NC(Cc1ccc(F)cc1)C(=O)NC1CCN(C(=O)Nc2ccc(F)cc2)CC1 (configuration not stated)	-13.2%	-2.0%	-2.2%	0.6%	0.0%
COc1ccc(C2SCC(=O)N2c2ccc(F)cc2)cc1 (configuration not stated)	-2.0%	-5.1%	-3.8%	1.1%	.
O=C(NCc1ccc2c(c1)OCO2)c1ccc(CS(=O)Cc2ccc(Cl)cc2)o1 (configuration not stated)	-2.4%	?	-11.8%	-15.2%	2.6%
O=C(O)CCCNC(=O)c1nn(Cc2ccccc2)c(=O)c2ccccc12	-1.6%	-15.7%	-11.4%	7.7%	0.0%
CC(C)C[C@H](NC(=O)C1OC1C(=O)O)C(=O)NCCCCN=C(N)N (some centres not stated)	.	.	.	.	-6.9%[56.1 µM]
c1ccc2c(c1)nc(N1CCCCCC1)c1ccccc12	-6.1%	20.1%	?	?	.
COc1cccc(C(C(=O)NCc2ccccc2)N2CCN(C(=O)C3CCCO3)CC2)c1OC (configuration not stated)	.	.	4.2%	-8.8%	.
CCN(CC(=O)Nc1ccc(NC(C)=O)cc1)CC(=O)Nc1ccc(F)c(Cl)c1	2.4%	11.0%	5.0%	?	8.1%
Cc1ccc(/C=N/n2c(-c3ccco3)n[nH]c2=S)s1	?	8.91µM*	-0.8%	?	3.2%
CCOC(=O)N1CCN(C(=O)C[C@@H]2C[C@@]3(C(=O)OCC)CCC=C3N(Cc3ccco3)C2=O)CC1	.	.	0.1%	-12.5%	.
COCc1cc(C)nc(SCC(=O)NC2CCCCC2C)c1C#N (configuration not stated)	-5.8%	5.9%	-3.6%	2.4%	1.9%
O=C1c2cccc(NCCCNCCO)c2C(=O)c2cccc(NCCCNCCO)c21	.	.	5.8µM*	5.8µM*	.
COc1ccc(-c2nc(Cn3c(SCc4ccc(F)cc4)nc4ccncc43)c(C)o2)cc1OC	-3.1%	?	?	20.6µM*	3.9%
CSCCC(NC=O)C(=O)NC(CC(C)C)C(=O)NC(Cc1ccccc1)C(=O)O (configuration not stated)	-10.1%	-12.6%	-3.9%	-3.4%	7.9%[56.1 µM]
CN(C(=O)/C=C/c1ccccc1)C1CCCCC1	.	.	-2.0%	-21.8%	.
CCOc1ccccc1/C=N/Nc1ccnc(=O)[nH]1	3.3%	-30.1%	5.17µM*	2.91µM*	.
COC(=O)[C@]12CCCCC=C1N(Cc1ccc(Cl)cc1Cl)C(=O)[C@H](CC(=O)NCc1cccs1)C2	.	.	?	23.1µM*	.
CCCCCCCN1CCN=C1Nc1ccccc1	.	.	23.1µM*	25.9µM*	-5.2%
COc1cccc2sc3ccc(C#CC4(O)CCCCC4)cc3c(=O)c12	-3.8%	?	?	?	.
CCCCN1C(=S)NC[C@@H]1c1ccccc1	12.6µM*	2.82µM*	-13.7%	-18.6%	7.7%
O=C(Nc1ccc(Cl)cc1C(F)(F)F)C(Sc1nnc(-c2cccs2)o1)c1ccccc1 (configuration not stated)	2.4%	-27.1%	?	20.6µM*	5.5%
COc1ccc(/C(C)=N/OC/C(O)=C(\C#N)c2nc3ccccc3[nH]2)cc1OC	-8.9%	10µM*	?	16.4µM*	5.5%

Screens from PubChem BioAssay.
